Insulin prom up: MIN6 insulin promoter up-regulation; MIN6 insulin promoter-GFP reporter, high-content imaging; active compounds read high; z-score at 5 µM; 190,000 compounds, 0.3% hits; AID 1625;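 active = z-score above 3 at 5 µM with at least 500 cells counted in the well; inconclusive = wells under 500 cells, flagged as cytotoxic or low count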
Insulin prom inh: TRM-6 insulin promoter activity inhibition; inhibition, % at 2 µM; 130,000 compounds, 0.9% hits; TRM-6 cells (human fetal islet line), insulin promoter-eGFP reporter, imaging; reporter expression induced with tamoxifen; AID 1273;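 active = inhibition above the mean plus 3 SD, with well images judged a real hit on visual review, cut at about 60% in these data, passing the limit was not always enough; inconclusive = inhibition over the cutoff but images rejected on review; inactive = inhibition not above the cutoff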
WT yeast gro inh: growth inhibition of WT yeast, mitochondrial fusion screen | mitochondrial fusion phenotypic screen, WT strain | inhibition, % at 10 µM | 190,000 compounds, 2.1% hits; in the data active = inhibition above about 58%; tested in S. cerevisiae
ROMK mod: modulators of human ROMK potassium channel. 130,000 compounds, 2% hits. B-score at 10 µM. P48048. Tet-inducible ROMK, thallium flux fluorescence; actives lie on both sides;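 active = signal ratio slope over the read window, or its plate-corrected B-score, at least 3 SD from the plate mean, either direction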;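 note: B-score of the F/F0 ratio slope over 7 to 12 s after thallium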
L major viab: Leishmania major promastigote growth inhibition; Leishmania major promastigotes, resazurin fluorescence viability; inhibition, % at 10 µM; 200,000 compounds, 9% hits; in the data active = inhibition above about 50%;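 note: promastigotes grown with compound for 44 hours at 28 °C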
Cl transport mod: modulates chloride dependent transport by human KCC2; Q9H2X9; KCC2 cells, thallium flux FluoZin-2 fluorescence; B-score of Tl+ flux slope (higher = more flux/activation; lower = inhibition) at 10 µM; 190,000 compounds, 2.2% hits; AID 1456;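 active = thallium flux slope and its plate-corrected score both differing from the plate sample mean at a set confidence after two filtering rounds, in either direction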;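 note: slope of fluorescence scaled to starting intensity during 10 to 20 s after thallium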
KCC2 sec1: KCC2 (human) modulation, secondary assay | shares compounds with Cl transport mod | HEK293-KCC2, thallium flux, FluoZin2 fluorescence; active compounds read high | normalised thallium flux (F/F0 slope) at 10 µM | 3,700 compounds, 15% hits;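 active = thallium flux slope above the same plate's solvent-only control mean plus 3 SD; inconclusive = the two replicate wells disagree; inactive = no significant difference from solvent-only control wells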
KCC2 bumet counter: thallium flux persisting under bumetanide in KCC2 cells, counter-screen secondary assay; shares compounds with Cl transport mod; HEK293-KCC2 + bumetanide/ouabain, thallium flux FluoZin2; active compounds read high; normalized thallium flux at 10 µM; 3,700 compounds, 49% hits; AID 1714;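 active = thallium entry rate above the same plate's blocked-transporter control wells by more than 3 SD; inconclusive = the two repeat wells disagree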;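 note: raw slope of fluorescence over initial fluorescence between 10 and 20 s after thallium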
KCC2 secondary2: KCC2 (human) modulation, second secondary assay | shares compounds with Cl transport mod | HEK293-KCC2, thallium flux FluoZin2 fluorescence; actives lie on both sides; F/F0 rise rate, 10–20 s post-thallium | normalized thallium flux at 10 µM | 3,700 compounds, 23% hits;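 active = thallium flux slope more than 3 SD above or below the plate's solvent-only control mean, mostly below; inconclusive = the two repeat wells disagreed; inactive = no significant shift from solvent-only controls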;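 note: raw slope with 0.1% DMSO as baseline and bumetanide as block control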
HEK counter1: acts in parental HEK cells, KCC2 counter-screen; shares compounds with Cl transport mod; HEK293 parental cells, thallium flux FluoZin2, ouabain; baseline-ratio fluorescence slope, 10–20 s after thallium; thallium flux rate (normalised fluorescence) at 10 µM; 3,700 compounds, 46% hits;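 active = thallium flux rate significantly above the same plate's solvent-only control wells, beyond their mean plus 3 SD; inconclusive = the two replicate wells gave conflicting results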
KCC2 retest ouab: confirmation of human KCC2 modulators with ouabain; shares compounds with Cl transport mod; HEK293-KCC2, thallium flux FluoZin2 fluorescence; bidirectional: low = inhibitor, high = activator; raw Tl+ flux slope (below DMSO = inhibition, above = activation) at 10 µM; 3,700 compounds, 48% hits; AID 1717;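 active = thallium flux slope beyond 3 SD from same-plate DMSO control mean in most replicates, usually higher, sometimes lower; inconclusive = repeat tests gave conflicting results; inactive = no significant difference from controls in most replicates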;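 note: slope of initial-normalized fluorescence between seconds 10 and 20 after thallium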
HEK counter2: counter-screen for KCC2 modulators: effect in parental HEK293 cells; shares compounds with Cl transport mod; thallium flux FluoZin-2 fluorescence slope; thallium flux slope at 10 µM; 3,700 compounds, 33% hits;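 active = thallium flux slope above the same plate's solvent-control mean plus 3 SD in both duplicate wells; inconclusive = duplicate wells that disagreed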;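 note: run without ouabain in cells lacking the KCC2 cotransporter; slope of fluorescence scaled to its starting value between 10 and 20 s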
* = called active by the depositor; ? = inconclusive; · = not tested or not shown. Hits are enriched below; roughly 12% of the tested compounds scored in any of these assays.

SMILES	Insulin prom up	Insulin prom inh	WT yeast gro inh	ROMK mod	L major viab	Cl transport mod	KCC2 sec1	KCC2 bumet counter	KCC2 secondary2	HEK counter1	KCC2 retest ouab	HEK counter2
S=c1nc(-c2ccccc2)n(CCCn2ccnc2)c2c1CCCC2	-0.32	·	10.3	·	-8.2	0.931	·	·	·	·	·	·
C=CCNC(=S)Nc1nc2c(cc1C(=O)OCC)COC(C)(C)C2	-0.14	·	·	·	·	8.52*	0.00664	0.0224*	0.0349	0.0197*	0.029*	0.0206*
CCOc1ccc(NC(=O)CN2CC(c3ccccc3)CC2=O)cc1 (stereo not given)	-0.53	·	-0.1	·	-6.2	-2.76*	0.0105	0.00668	0.0306	0.00771	0.0743	0.0108
Brc1ccc(-c2csc(Nc3nc(-c4ccc(Br)cc4)cs3)n2)cc1	-0.37	·	·	·	·	18.6*	0.0104	0.0248*	0.0347	0.0143*	0.0268	0.0118*
CCC1CCCCN1C(=O)CSc1nnc(CNC(=O)c2cc(OC)c(OC)c(OC)c2)o1 (stereo not given)	0.23	-3.6	18.8	0.173	-2.6	6.72*	0.00762	0.00464	0.0316	0.00786	0.0198	0.0113
COc1ccc(NC(=O)/C(C#N)=C\C=C\c2ccco2)cc1	0.1	·	9.9	1.84	-0.5	-0.269	·	·	·	·	·	·
CC(C)CCN1CCN(Cc2ccc(C#CCCO)cc2)CC1CCO (stereo not given)	-0.28	·	-0.5	·	-0.7	5.31*	0.0175	0.00426	0.0316	0.00814	0.0177	0.0105
CCOP(=O)(OCC)c1nc(/C=C/c2ccccc2)oc1NCc1ccc(OC)cc1	-0.17	·	8.7	0.151	13.3	-1.86	·	·	·	·	·	·
O=C(NCc1ccccn1)c1cc(S(=O)(=O)N2CCN(c3ccccc3)CC2)ccc1Cl	-0.54	-107.7	33.5	-1.06	0.2	·	0.00671	0.00422	0.0256*	0.00763	?	0.0108
CC(=O)OC(C(=O)NC1CCCCC1)c1ccccc1F (stereo not given)	·	·	-12.3	·	-1.0	0.692	·	·	·	·	·	·
COc1ccccc1NC(=S)N/N=C/c1cccc(C)c1	-0.34	41.9	0.8	·	-4.1	5.54*	0.0114	0.016*	0.0343	0.0121*	0.0259	0.0111
Cc1nn(-c2ccccc2)c(C)c1/C=C/C(=O)OCC(=O)NC1CCS(=O)(=O)C1 (stereo not given)	·	·	8.4	-0.177	-5.3	·	0.0056	0.00441	0.027	0.00806	0.0177	0.0102
COc1ccc(C)cc1NS(=O)(=O)c1cccc2nonc12	-0.36	·	0.6	·	-6.6	6.52*	0.0111	0.0195*	0.0325	0.00751	0.0267	?
CC1CC(CC(=O)NNc2nc(-c3ccccc3)cs2)C(=O)O1 (stereo not given)	-1.17	17.6	-13.9	0.354	32.2	-0.106	·	·	·	·	·	·
O=S(=O)(c1ccc2c(c1)OCCO2)N1CCC(n2nnc3cc(C(F)(F)F)ccc32)CC1	-1.75	-17.1	5.9	·	16.3	-0.568	·	·	·	·	·	·
COc1ccc2c(C)cc(=S)[nH]c2c1	-0.44	·	5.8	0.598	-8.2	8.03*	0.0166	0.0155*	0.0295	0.0126*	0.0194	0.0145*
Cc1ccc2c(Cl)cc(Cl)c(OCC(=O)Nc3cccc(S(=O)(=O)N(C)C)c3)c2n1	·	-21.9	10.2	·	-5.1	7.87*	0.0102	0.0187*	0.0339	0.0143*	0.03*	?
COc1cc(/C=C2\SC(=N)N(c3ccc4c(c3)OCO4)C2=O)cc(OC)c1O	-0.23	37.9	8.1	-0.319	8.5	0.217	·	·	·	·	·	·
CC(C)(NO)/C(=N\O)c1ccccc1	0.13	39.5	-6.1	·	-6.6	0.716	·	·	·	·	·	·
Cc1ccc(OCC(=O)NNC(=O)CSc2ncnc3sc(C)c(C)c23)cc1	0.34	·	-7.1	·	-6.3	12.6*	0.0117	0.0157*	0.035	0.02*	0.0287*	0.0132*
O=C(NC(=S)N1CCN(C/C=C/c2ccccc2)CC1)c1ccco1	-0.09	42.9	7.0	-0.405	30.2	4.21*	0.00549	0.0153*	0.0325	0.0136*	?	0.0162*
CCOCCCNC(=O)C(c1ccc(OC)cc1)N(Cc1ccc2c(c1)OCO2)C(=O)c1cnccn1 (stereo not given)	0.42	-6.7	2.8	0.0918	6.9	·	·	·	·	·	·	·
CCOc1cccc2sc(NN)nc12	-0.13	-2.9	30.1	0.0172	4.8	1.11	·	·	·	·	·	·
CCOc1ccccc1OCCOCCN1CCN(Cc2ccccc2)CC1	-0.29	·	11.2	-0.606	15.4	-0.912	·	·	·	·	·	·
N#C/C(=C\c1cn(-c2ccccc2)nc1-c1cccnc1)c1nnc2n1CCCCC2	-0.89	-33.3	7.0	0.116	12.3	·	0.00566	0.0047	0.0236*	0.00848	?	0.0105
SMILES	Insulin prom up	Insulin prom inh	WT yeast gro inh	ROMK mod	L major viab	Cl transport mod	KCC2 sec1	KCC2 bumet counter	KCC2 secondary2	HEK counter1	KCC2 retest ouab	HEK counter2
COc1ccc(NCC(=O)Nc2ccc(C#N)cc2)cc1Cl	·	29.7	20.1	0.498	24.1	-0.616	·	·	·	·	·	·
CCOc1cc(/C=N/NC(N)=O)cc(Br)c1OCC(=O)Nc1ccccc1C	·	31.4	-6.1	-0.0951	0.3	-0.813	·	·	·	·	·	·
Cc1ccc(OCCOCCOc2cccc3cccnc23)c(Br)c1	0.44	-8.3	47.5	0.266	-1.0	-2.08	·	·	·	·	·	·
O=C(CSc1nnc(-c2cccnc2)n1Cc1ccco1)c1ccccc1	1.1	68.8	-3.5	-0.482	-6.8	-2.67	·	·	·	·	·	·
CN1CCN(CCC(=O)N/N=C/c2cc([N+](=O)[O-])ccc2OC(F)F)CC1	-0.05	57.1	-17.8	-0.46	-1.6	0.591	·	·	·	·	·	·
Cc1cc(C(=O)Nc2ccccc2N2CCCCC2)no1	-0.1	·	·	·	·	0.383	·	·	·	·	·	·
CCOC(=O)c1cc2c(nc1NC(=S)NCc1ccccc1)CCCC2	0.11	·	7.9	·	-5.6	5.23*	0.00732	0.0296*	0.039*	0.0384*	0.0633*	0.0183*
O=C(C1CCN(S(=O)(=O)c2ccc(F)cc2)CC1)N1CCOCC1	0.53	·	5.2	·	-6.7	0.0277	·	·	·	·	·	·
Cc1ccc(S(=O)(=O)/N=C(/NC(=S)Nc2cccc(C)c2)c2ccccc2)cc1	0.45	30.4	3.1	-0.0192	-7.0	20.2*	0.00624	0.0301*	0.0421*	0.0225*	0.0354*	0.0243*
